Bioassay records as filed in PubChem.
Hits are enriched below; roughly 6.6% of the tested compounds scored in any of these assays.
MPTP block – mitochondrial permeability transition pore inhibitors, primary screen, biochemical, isolated mouse mitochondria, absorbance; inhibition, % at 10 µM; Ca2+ swelling absorbance, 30 min; 360,000 tested, 1.4% active; AID 602449, 2012;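 active means inhibition of 50% or more, scaled per plate between neutral and stimulator controls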;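 further: 0% = DMSO wells given calcium and 100% = 1 mM EGTA wells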
NR3A LBD binder – binders of NR3A ligand-binding domain, primary screen, biophysical, differential scanning fluorimetry, uHTS | Glutamate receptor ionotropic, NMDA 3A (GRIN3A) ligand-binding domain | NR3A LBD differential scanning fluorimetry, Tm shift; 0% = protein alone, 100% = glycine-bound protein | Tm shift relative to glycine control, % at 25 µM | 340,000 tested, 2.5% active | AID 1259313, 2017;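 active means melting temperature shift of at least 10% of the positive control shift, at one fixed dose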
Gli-Sufu block – Gli-Sufu pathway antagonists, primary screen, luciferase luminescence, Sufu-KO-LIGHT cells, uHTS | Sufu-KO-LIGHT fibroblasts, Gli luciferase reporter luminescence | inhibition, % at 5 µM | 340,000 tested, 0.74% active | AID 588413, 2011;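 active means inhibition above about 55%, limit read from the data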;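 further: 0% = DMSO-treated cells and 100% = wells with medium but no cells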
CSC inhib – cancer stem cell viability inhibitors, primary screen, luminescence; 300,000 tested, 1.1% active; inhibition, % at 7.5 µM; cancer stem cell-like cells viability; AID 2717, 2010; in the data active means inhibition above about 75%; tested in HMLE shEcad cells
Mdm2 MdmX PPI – inhibitors of human Mdm2-MdmX association, primary screen, cell-based, luminescence, split luciferase, SaOS-2, uHTS. Protein Mdm4 (Homo sapiens) + E3 ubiquitin-protein ligase Mdm2 (Homo sapiens), …. SaOS-2 split-luciferase Mdm2/MdmX complementation. inhibition, % at 8 µM. 330,000 tested, 3% active. AID 485346, 2010;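 active means inhibition of at least 50% at 8 µM in the primary screen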
Beta apoptosis – inhibitors of cytokine-induced beta cell apoptosis, primary screen, luminescence | 300,000 tested, 0.8% active | protection from apoptosis, % (no concentration beside the values) | AID 435005, 2010 | INS-1E cytokine-induced death, ATP luminescence, 48 h; percent of positive-control rescue, neutral wells zero;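 active means Every replicate reaches about 75%, or at least half do and their mean reaches it too, limit read from the data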;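 further: 0% = cytokine-treated negative control wells and 100% = positive control rescue; higher means more ATP so stronger rescue from cytokine killing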
Mdm2 MdmX conf – Mdm2-MdmX complex disruptors, retested hits, confirmation, luminescence, single concentration; shares compounds with Mdm2 MdmX PPI; Mdm2-MdmX binding, luminescent assay; inhibition, % at 8 µM; 10,000 tested, 55% active; AID 489028, 2010; in the data active means inhibition above about 40%
Full FLuc ctr – full-length luciferase signal inhibition, confirmation, counter-screen for Mdm2/MdmX interaction inhibitor project, cell-based, single concentration, SaOS-2 | SaOS-2 full-length luciferase counterscreen, luminescence | AID 504607, 2011 | inhibition, % at 8 µM | 6,200 tested, 77% active | shares compounds with Mdm2 MdmX PPI;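 active means mean inhibition at 8 µM reaching about 37%, which flags the compound as non-specific, limit read from the data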;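 further: p53-null SaOS-2 cells with luciferase driven by a doxycycline-inducible promoter; compound on cells about two nights before reading with doxycycline added after day one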
Active calls of the source: *; nt = no result given.

SMILES | MPTP block | NR3A LBD binder | Gli-Sufu block | CSC inhib | Mdm2 MdmX PPI | Beta apoptosis | Mdm2 MdmX conf | Full FLuc ctr
Cc1ccc(S(=O)(=O)CCC(=O)OCC(=O)NCC(=O)Nc2c(C)cc(C)cc2C)cc1 | 0.3 | 0.5 | -7.7 | nt | 23.1 | -1.5 | nt | nt
O=C1CN(c2nc(-c3ccccc3)c3cc(Cl)ccc3n2)c2ccccc2N1 | -0.2 | -3.5 | nt | -28.8 | 67.8* | 42.1 | 0.9 | nt
C=CCOc1c(Cl)cc(CNc2ccc(N(C)C)cc2)cc1OC | -3.3 | -1.3 | 45.9 | 52.8 | 60.4* | 25.6 | 54.1* | 75.2*
COc1ccc(-n2c(C)c(C(C)=O)c3cc(OC(C)=O)ccc32)cc1 | -0.3 | -1.3 | -13.7 | 10.0 | 81.9* | 7.9 | 86.2* | 6.4
CCCCCNC(=O)C1C(=O)Nc2ccccc2C(=O)N1c1c(C)cccc1C (stereo not given) | 2.2 | nt | nt | nt | nt | nt | nt | nt
CNc1ccc(-c2ccccc2CO)cn1 | -0.5 | nt | nt | nt | nt | nt | nt | nt
CCCn1c(C)cc(C(=O)COC(=O)c2cc(S(=O)(=O)NCC(C)C)c(Cl)cc2Cl)c1C | 2.4 | -1.5 | 0.4 | 3.9 | -23.6 | 32.8 | nt | nt
COC(=O)C1(C(=O)OC)C[C@H](c2ccc(OC)cc2)N(Cc2ccccc2OC)[C@@H]1c1ccc(OC)cc1 | 1.6 | nt | nt | nt | nt | nt | nt | nt
CCOC(=O)C1=C(C)NC(=S)N(C(C)=O)C1c1ccc(OC)c(OC)c1 (stereo not given) | 3.6 | 1.3 | 5.7 | 7.2 | 56.5* | 5.0 | 8.5 | nt
COCCNC(=O)C1(C)CCCN(C(=O)c2ccc(OC)cc2OC)C1 (stereo not given) | -1.3 | nt | nt | nt | nt | nt | nt | nt
Cn1nc(C(F)(F)F)c(/C=N/OC(=O)c2ccccc2Cl)c1SCc1ccccc1Cl | 4.2 | 3.1 | 21.9 | 49.7 | 54.8* | -13.2 | 14.8 | nt
O=C(CCNC(=O)c1ccco1)Nc1ccc(Cl)c(C(F)(F)F)c1 | -0.3 | -2.0 | 8.5 | -15.8 | -19.0 | -0.2 | nt | nt
Cc1ccc(/C=N/NC(=O)NN(C)c2ncc(C(F)(F)F)cc2Cl)cc1 | -0.9 | 0.1 | 21.3 | 7.3 | 13.2 | 4.5 | nt | nt
COc1ccc(/C=N/NC(=O)c2ccoc2C)cc1COc1c(C)cccc1C | -0.3 | -3.1 | -13.9 | 69.7 | 75.5* | 54.1 | 31.9 | nt
CC(=N)c1c(O)cc(C)oc1=O | -1.1 | -8.7 | 11.5 | nt | nt | nt | nt | nt
CC(=O)N1CCN(C(=O)CSc2cc(C)c(Br)cc2C)CC1 | -0.5 | 2.1 | 4.4 | 3.0 | 7.4 | -19.5 | nt | nt
CCOC(=O)Cc1csc(NC(=O)c2sc3nc4ccc(CC)cc4cc3c2N)n1 | 2.2 | -0.8 | 14.7 | -19.0 | 2.2 | -4.9 | nt | nt
CC(C)C[C@H](CO)Nc1nc(Nc2cccc(Cl)c2)c2ncn(C(C)C)c2n1 | -2.1 | -4.7 | 5.2 | -7.8 | 74.6* | 4.2 | 65.5* | 58.5*
COc1ccc(NS(=O)(=O)c2cc(NC(=O)c3ccc(Cl)cc3)ccc2N2CCOCC2)cc1 | 0.7 | -8.0 | -10.2 | 71.4 | 82.2* | 30.8 | 67.3* | 26.8
Cc1cc(NC(=O)CCC(=O)N(CC(=O)NC2CCCC2)c2ccc(Cl)cc2)no1 | 0.2 | -2.3 | 12.9 | 2.2 | 11.0 | -0.5 | nt | nt
O=C(N/N=C\c1ccc([N+](=O)[O-])s1)C1COc2ccccc2O1 (stereo not given) | -3.4 | 1.6 | -1.2 | -5.8 | 51.2* | -5.3 | 55.1* | 87.3*
